D1 PAM: human D1 dopamine receptor positive modulation | potentiation, % at 10 µM | HEK293 TREx D1 cells, calcium flux, dopamine EC20 potentiation | P21728 | AID 504651 | 360,000 compounds, 0.036% hits; in the data active = potentiation above about 30%; note: 0% is about no effect
Target sequence (P21728 whole entry, looked up): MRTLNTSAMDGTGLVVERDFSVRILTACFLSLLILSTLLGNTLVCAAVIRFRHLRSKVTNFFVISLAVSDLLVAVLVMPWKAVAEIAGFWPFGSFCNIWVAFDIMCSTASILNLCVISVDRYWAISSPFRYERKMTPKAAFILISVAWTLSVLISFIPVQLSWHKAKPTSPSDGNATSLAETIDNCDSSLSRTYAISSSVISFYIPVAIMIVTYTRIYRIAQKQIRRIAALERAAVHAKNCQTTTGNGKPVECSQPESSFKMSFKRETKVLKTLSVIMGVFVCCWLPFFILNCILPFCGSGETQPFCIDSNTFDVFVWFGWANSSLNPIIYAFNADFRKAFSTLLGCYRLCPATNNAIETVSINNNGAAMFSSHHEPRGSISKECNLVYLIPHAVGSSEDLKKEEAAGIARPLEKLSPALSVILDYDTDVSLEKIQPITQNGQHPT
D1 ag: human D1 receptor agonism; activation, % at 2 µM; AID 504660; 360,000 compounds, 1% hits; P21728; HEK293 T-REx D1 cells, calcium flux, agonist mode; note: 0% is about no effect
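Inducible HEK293 T-REx D1 cells, force-coupled to calcium signalling, were plated at 4000 cells/well with tetracycline and held overnight at 30 C. After no-wash calcium dye loading, compound-evoked calcium rise over 180 s flagged agonists.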
D1 antagonist: human D1 dopamine receptor antagonism; activity change, negative = inhibition, % at 10 µM; AID 504652; 360,000 compounds, 3.2% hits; HEK293 TREx D1 cells, calcium flux, dopamine EC80; stronger effect = lower value; P21728; in the data active = activity change below about -30%; note: % is set by controls: 0 for no effect and ±100 for the full control effect
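Allosteric or orthosteric antagonism assessed as attenuation of the calcium response to EC80 dopamine, added 180 s after compound, in induced HEK293 Trex D1 cells loaded with no-wash calcium dye.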
TRHR PAM: allosterically enhances the human TRH receptor; enhancement, % at 2 µM; 360,000 compounds, 0.66% hits; TRHR cells, fluo-8 calcium fluorescence, EC20 TRH enhancement; in the data active = enhancement above about 30%; note: 0% is about no effect
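Enhancer read-out: after compound pinning and an initial kinetic agonist-mode read, an EC20 of TRH (10 nM final) was injected and fluo-8 calcium signal (Ex 480/Em 530) followed at 1 s/cycle for 100 cycles in TRHR-expressing cells.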
TRHR ag: agonists of human TRH receptor | TRHR cells, calcium flux fluo-8, FDSS agonist mode | 360,000 compounds, 0.18% hits | activation, % at 2 µM; note: 0% is about no effect
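TRHR-expressing cells, plated overnight in medium with 10% serum, were loaded with fluo-8 calcium dye at room temperature. After a 10 s baseline, library compound was pin-added and calcium release was recorded kinetically (ex 480/em 530) as agonist response.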
* = called active by the depositor. Most compounds without a hit are left out; they make up all but 4.7% or so of the library. Cut-off read from the data, not from the text of the source, unless noted: active = activation above about 30%; inactive = the rest.

`Cc1cc(C)cc(NC(=S)N2CCN(C(=O)c3ccco3)CC2)c1` gave D1 PAM 15, D1 ag 0, D1 antagonist -39*, TRHR PAM -2 and TRHR ag 0.
O=C(N/N=C/c1cccc(F)c1)c1c(O)c2c([nH]c1=O)CCCC2 was read as D1 PAM -5, D1 ag 1, D1 antagonist -50*, TRHR PAM 2 and TRHR ag 1.
`CN(CCCNC(=O)C1CCC(=O)N1Cc1ccccc1Cl)c1ccccc1` (stereo not given) gave D1 PAM 1, D1 ag 1, D1 antagonist -10, TRHR PAM -13 and TRHR ag 0.
`Cc1cccc(N2C(=O)c3cccc4c(N)ccc(c34)C2=O)c1` gave D1 PAM 6, D1 ag 576*, D1 antagonist 15, TRHR PAM 3 and TRHR ag 132*.
For COc1cccc(NC(=O)C2CCN(C(=O)N3CC(C)Oc4ccccc43)CC2)c1 (stereo not given) the results were D1 PAM -3, D1 ag 6, D1 antagonist -8, TRHR PAM 6 and TRHR ag 0.
Screening COC(=O)c1cc2oc3ccccc3c2n1CC(=O)Nc1ccc(N(C)C)cc1 returned D1 PAM -5, D1 ag 2, D1 antagonist -19, TRHR PAM 5 and TRHR ag 0.
For N#C/C(=C/c1ccc(CNC(=O)C(=O)Nc2cc(Cl)cc(Cl)c2)o1)C(=O)NCc1cccnc1 the results were D1 PAM -5, D1 ag 0, D1 antagonist -63*, TRHR PAM 19 and TRHR ag -1.
CC(=O)Oc1ccc(-c2ccc(C(=O)Nc3cccc(S(=O)(=O)N4CCOCC4)c3)cc2)cc1 was read as D1 PAM -12, D1 ag 16, D1 antagonist -32*, TRHR PAM -1 and TRHR ag 1.
`CN(Cc1ccccc1)S(=O)(=O)c1ccc(NS(=O)(=O)Cc2ccccc2)cc1` gave D1 PAM 0, D1 ag 4, D1 antagonist -34*, TRHR PAM 1 and TRHR ag 0.
For Cc1ccc(C)c(N2CCN(CCCNC(=O)Cn3cc4c(n3)CCC(C)C4)CC2)c1 (stereo not given) the results were D1 PAM -6, D1 ag 48*, D1 antagonist -2, TRHR PAM 7 and TRHR ag 0.
Screening CCN1CCc2c(sc(NC(=O)Nc3ccc(Cl)c(Cl)c3)c2C(N)=O)C1 returned D1 PAM -2, D1 ag 418*, D1 antagonist -8, TRHR PAM -20 and TRHR ag 159*.
Screening COc1ccccc1CCN=C(N)NS(=O)(=O)c1ccc(F)cc1 returned D1 PAM -1, D1 ag 1, D1 antagonist -5, TRHR PAM -5 and TRHR ag -2.
`COc1cccc(NC(=O)C(Cc2ccccc2)N2Cc3ccccc3C2=O)c1` (stereo not given) gave D1 PAM 2, D1 ag 1, D1 antagonist -1, TRHR PAM 3 and TRHR ag 0.
`CCOC(=O)C1CCN(C(=O)Cn2c(=O)oc3cc(S(=O)(=O)N4CCC(C)CC4)ccc32)CC1` gave D1 PAM 1, D1 ag 12, D1 antagonist -39*, TRHR PAM 3 and TRHR ag -2.
For CCc1ccc(C(=O)CSC2=C(C#N)C(c3ccco3)C(C(C)=O)=C(C)N2)cc1 (stereo not given) the results were D1 PAM -10, D1 ag 2, D1 antagonist -34*, TRHR PAM 0 and TRHR ag 1.
Screening Cc1ccc(COc2ccc3c(c2)OCO3)cc1 returned D1 PAM -8, D1 ag 4, D1 antagonist -11, TRHR PAM 8 and TRHR ag 0.
For COc1cc(NC(=O)c2cc(-c3ccccc3)on2)cc(OC)c1OC the results were D1 PAM -1, D1 ag 2, D1 antagonist 3, TRHR PAM 5 and TRHR ag 0.
For CCN1CCN(C(=O)c2cnn(-c3cccc(Cl)c3)c2C2CCN(C(=O)OC(C)(C)C)CC2)CC1 the results were D1 PAM -4, D1 ag 3, D1 antagonist 3, TRHR PAM 37* and TRHR ag 2.
`O=c1[nH]c(CN2CCN(c3ncccn3)CC2)nc2c(Br)cc(Br)cc12` gave D1 PAM -8, D1 ag 6, D1 antagonist -6, TRHR PAM 30* and TRHR ag 1.
CCOc1ccccc1NC(=O)COC(=O)Cc1ccsc1 was read as D1 PAM -3, D1 ag 3, D1 antagonist 2, TRHR PAM -3 and TRHR ag -1.
`CCc1cccc(NC(=O)Cn2c(-c3ccccc3)cc(C(C)=O)c2C)c1` gave D1 PAM -7, D1 ag 2, D1 antagonist -33*, TRHR PAM -2 and TRHR ag -1.
COc1ccc(NC(=O)CCc2c(C)nc3cc(-c4cccc(F)c4)nn3c2C)cc1Cl was read as D1 PAM -7, D1 ag 0, D1 antagonist -23, TRHR PAM 40* and TRHR ag 0.
`Cc1csc2ncnc(NC3CCN(Cc4ccccc4)CC3)c12` gave D1 PAM -10, D1 ag 22, D1 antagonist -33*, TRHR PAM 2 and TRHR ag 0.
For CCOc1ccc(NC(=O)Nc2c[nH]c(=O)[nH]c2=O)cc1 the results were D1 PAM 2, D1 ag 2, D1 antagonist -2, TRHR PAM 17 and TRHR ag 1.
For O=C(/C=C/c1ccc(Cl)cc1Cl)NC(=S)Nc1ccc(CN2CCOCC2)cc1 the results were D1 PAM -2, D1 ag 2, D1 antagonist -5, TRHR PAM 3 and TRHR ag -1.
For Clc1cccc(Nc2ncnc3c2cnn3-c2ccccc2)c1 the results were D1 PAM -15, D1 ag 6, D1 antagonist -55*, TRHR PAM 6 and TRHR ag -1.
Screening Cc1ccc(S(=O)(=O)/N=C2/NC(=O)/C(=C\c3cc(Br)cc(Br)c3O)S2)cc1 returned D1 PAM 11, D1 ag 276*, D1 antagonist -52*, TRHR PAM 6 and TRHR ag 118*.
For O=C(NCCN1CCN(c2ccccc2)CC1)C1CCN(S(=O)(=O)N2CCOCC2)CC1 the results were D1 PAM 4, D1 ag 2, D1 antagonist -11, TRHR PAM -3 and TRHR ag 0.
Cc1nn(-c2ccccc2)c(C)c1/C=C/C(=O)OCC(=O)N(C)C1CCS(=O)(=O)C1 (stereo not given) was read as D1 PAM -6, D1 ag 2, D1 antagonist -84*, TRHR PAM 4 and TRHR ag 1.
Screening Cc1cccc(N2C(=O)CSC23C(=O)N(CC(=O)Nc2cccc(Cl)c2)c2ccccc23)c1 (stereo not given) returned D1 PAM -9, D1 ag 11, D1 antagonist -13, TRHR PAM 16 and TRHR ag -2.
CC(NCc1ccc(S(N)(=O)=O)cc1)C(=O)Nc1cc([N+](=O)[O-])ccc1Cl (stereo not given) was read as D1 PAM -6, D1 ag 1, D1 antagonist 8, TRHR PAM 0 and TRHR ag 0.
Cc1[nH]nc2nc3c(c(OC(=O)c4ccccc4)c12)c(=O)n(C)c(=O)n3C was read as D1 ag -1, D1 antagonist -39*, TRHR PAM 7 and TRHR ag 0.

Bioassay records: PubChem BioAssay, National Center for Advancing Translational Sciences (NCATS)
